Screening results (PubChem BioAssay)
Most compounds without a hit are left out; they make up all but 1.7% or so of the library.
PrP 5UTR inh = inhibition of PrP 5' UTR reporter expression. inhibition, % (no concentration beside the values). cell-based PrP 5' UTR mRNA reporter, plate reader. 340,000 tested, 0.35% active. AID 488862; in the data active = inhibition above about 52%
PriA SSB inh = K. pneumoniae PriA-SSBct interaction inhibition. AlphaScreen SSBct-PriA binding, biotinylated peptide. inhibition, % at 33 µM. 430,000 tested, 0.6% active. AID 1272365; in the data active = inhibition mostly above about 37%, no sharp cut-off; inactive = mostly below about 20%
BJeLR lethal = BJeLR cell viability loss; BJeLR (HRASV12) viability, CellTiter-Glo ATP luminescence, 48 h; inhibition, % (test concentration not listed); 300,000 tested, 0.17% active; AID 1554; in the data active = inhibition above about 50%; inconclusive = no clear call, values can overlap the other calls
Y pestis TopoI = Y. pestis Topo-I inhibition via cleavage products | AID 504884 | activity, % at 10 µM | Y. pestis Topo-I cleavage product accumulation, plate reader | 360,000 tested, 0.064% active; in the data active = activity above about 50%, passing the limit was not always enough; inconclusive = no clear call, values can overlap the other calls
PfHsp40 rescue = compounds rescuing yeast from Plasmodium falciparum HSP40 toxicity; S. cerevisiae expressing PfHsp40, growth rescue, ATP luminescence; growth rescue, % at 12.5 µM; 340,000 tested, 0.68% active; AID 504582; in the data active = growth rescue above about 28%, passing the limit was not always enough; inconclusive = no clear call, values can overlap the other calls;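 note: yeast W303a lacking pdr1 and pdr3 grown in galactose medium; growth measured after three days at 30 °C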
PrPC TRFRET = cell surface PrPC inhibition, primary TR-FRET screen; P04156; TR-FRET read-out; inhibition, % at 13.8 µM; 370,000 tested, 0.43% active; AID 720596; in the data active = inhibition above about 24%
Numbers stand for hits; - = inactive; ? = inconclusive; . = not tested or not shown; ! = not confirmed by another sample.

SMILES	PrP 5UTR inh	PriA SSB inh	BJeLR lethal	Y pestis TopoI	PfHsp40 rescue	PrPC TRFRET
C(=N\NC1=Nc2cccc3cccc1c23)/c1ccccn1	-	.	-	-	326.9	-
Cc1cc2ncc3c(n2n1)CCN(S(=O)(=O)CCCOc1ccccc1)C3	.	-	.	.	.	.
c1ccc(-n2c(SCc3nc(-c4cccs4)no3)nnc2-c2ccco2)cc1	-	87	-	-	-	-
CN(CCO)c1ccc(C=NNc2ccc([N+](=O)[O-])cc2S(=O)(=O)Nc2ccccc2C(=O)O)cc1	.	40.5	.	-	.	-
Cc1ccc2[nH]cc(C(=O)CCl)c2c1	-	-	53.9	-	-	-
COc1ccc(N2C(=O)/C(=C/c3ccc(C)o3)C(=O)NC2=S)cc1	-	-	50.9	-	-	-
O=C(NCc1ccc(OC(F)(F)F)cc1)C1CC(c2ccccc2C(F)(F)F)=NO1 (stereo not given)	-	-	-	-	38.2	-
CC(=NNc1ncc(Cl)cc1Cl)c1ccccn1	.	47	.	.	.	.
CCN1C(=O)c2cc(NS(=O)(=O)C3CCCCC3)ccc2Oc2ccccc21	.	-	.	.	.	.
CCOc1ccccc1NC(=O)CC1Nc2cc(C)c(C)cc2NC1=O (stereo not given)	-	-	-	-	49	-
Cc1ccnc(Nc2ccc(NCCNC(=O)c3ccc(Br)o3)nn2)c1	.	62.0	.	.	.	.
Cc1ccc(Cl)cc1S(=O)(=O)NCCc1ccc2c(c1)CCCN2C	.	59.0	.	.	.	.
Cc1ccc(C)c(CC(=O)Nc2nnc(-c3ccno3)o2)c1	.	56.0	.	.	.	.
O=C(OCc1cc(-c2ccc(Cl)cc2)on1)C1CCCC1	.	-	.	.	.	.
CC(=O)Nc1ccc2c(c1)Cc1cc(N3C(=O)C=CC3=O)ccc1-2	-	-	.	-	668	-
CC1(c2ccc(Cl)cc2Cl)OCC(Cn2cncn2)O1 (stereo not given)	-	-	-	-	-	-
CCn1nnc2c(N3CC(C(=O)Nc4nccs4)C3)ncnc21	.	-	.	.	.	.
COc1ccc(C(=O)c2ccc(Cl)c([N+](=O)[O-])c2)cc1	-	-	66.7	-	-	-
Cc1ccc2oc(-c3ccccc3)c(C(=O)O)c(=O)c2c1	-	-	-	-	444	-
CC(=O)Nc1ccc(S(=O)(=O)N2CCCC2C(=O)Nc2ccc3c(c2)OCCO3)cc1 (stereo not given)	-	-	-	-	-	-
O=[N+]([O-])c1ccc(-c2cnc(SC(c3ccccc3)c3ccccc3)[nH]2)cc1	-	-	-	-	-	-
CN1CCN(N=Cc2c3ccccc3c(Cl)c3ccccc23)CC1	.	53	.	.	.	.
NS(=O)(=O)c1ccc(NC(=O)c2cc(-c3cccs3)nc3ccccc23)cc1	-	-	62.7	-	-	-
Sc1oc(-c2ccccc2)cc1C=Nc1ccccc1	-	40.8	-	-	-	-
CC(C)C1Cc2c(sc3ncnc(NN)c23)CO1 (stereo not given)	-	45.6	-	-	-	-
SMILES	PrP 5UTR inh	PriA SSB inh	BJeLR lethal	Y pestis TopoI	PfHsp40 rescue	PrPC TRFRET
Nc1c(NC2CCCCC2)c2ccccc2oc1=O	-	50.0!	-	-	-	-
CC(CC(=O)Nc1ccccn1)=NNC(=O)c1ccccc1O	.	-	.	.	.	.
CC12CCC(O)CC1CCC1C2CCC2(C)C(C3=CC(=O)OC3)C(O)CC12O (stereo not given)	-	-	.	-	-	-
O=C(NCc1nn(CCN2CCCC2)c(=O)c2ccccc12)c1cccc(C(F)(F)F)c1	.	-	.	.	.	.
CCOC(=O)C(C(=O)Nc1ccc(Br)cc1)=C1NC(C)(C)Cc2ccccc21	.	-	.	.	.	.
CCNC(=O)CCSc1nc2cc(Cl)ccc2o1	-	-	-	-	111	-
COc1cc(OC)c2c(-c3ccccc3)cc(=O)oc2c1C(CCN1CCCCC1)c1ccc(N(C)C)cc1 (stereo not given)	-	74.3	-	-	-	.
COc1ccc(N(C(=O)c2ccncc2)S(=O)(=O)c2ccccc2)cc1	-	-	-	-	340.0	-
COc1ccc(C(N)=NOC(=O)CN(C)S(=O)(=O)c2ccccc2)cc1	.	-	.	.	.	.
O=C(Nc1nccs1)c1ccno1	.	-	.	.	.	.
COc1cccc(OC)c1C(=O)NCC(c1ccc2c(c1)CCN2C)N1CCOCC1 (stereo not given)	.	-	.	.	.	.
COc1ccc(C(=O)CC(=O)C(=O)Nc2cccc(F)c2)cc1	-	-	-	-	39	-
c1ccc(-c2nc(-c3ccccn3)c(-c3ccccn3)nc2-c2ccccn2)nc1	.	-	.	.	.	.
COc1cccc(NC(=O)C2CCCN(S(=O)(=O)c3cccc4nonc34)C2)c1 (stereo not given)	-	-	-	-	-	-
COc1cc2sc3ccc(C#Cc4ccccn4)cc3c(=O)c2cc1OC	-	-	-	-	-	-
CC(C)(C)n1ncc2c(=O)n(CCC(=O)Nc3ccc(OC(F)(F)F)cc3)cnc21	.	-	.	.	.	.
Cc1ccc(-c2ccc(=O)n(C(C)C(=O)NCCOc3ccc4nnc(-c5ccccc5)n4n3)n2)cc1 (stereo not given)	.	-	.	.	.	.
O=S(OCCN1CCOCC1)C(c1ccccc1)c1ccccc1 (stereo not given)	-	-	.	-	109.4	-
CCCn1c(N2CCC(Cc3ccccc3)CC2)nc2c1c(=O)[nH]c(=O)n2C	-	-	-	51.6	-	-
COc1ccccc1NC(=O)Nc1nnc(CC(=O)Nc2ccccc2)s1	.	.	-	.	.	-
O=C(CSc1ncccn1)N1CCc2ccccc2C1	-	-	-	-	-	-
N#C/C(=C\c1cccc(Oc2ccccc2)c1)C(=O)N1CCOCC1	-	-	-	-	235	-
C=C1C(O)[C@@H]2O[C@]3(CC[C@H](/C=C/C(C)[C@@H]4CC(C)=CC5(O[C@H](CC(C)(O)CO)CCC5O)O4)O3)CC[C@H]2O[C@@H]1C(O)CC(C)[C@H]1OC2(CCCCO2)CCC1C (stereo not given in full)	.	-	.	.	.	.
O=S(=O)(/C=C/c1ccccc1)Nc1ccn2nccc2c1	.	-	.	.	.	.
Oc1ccccc1-[n+]1c(-c2ccccc2)cc(-c2ccccc2)cc1-c1ccccc1	-	-	-	-	-	-
SMILES	PrP 5UTR inh	PriA SSB inh	BJeLR lethal	Y pestis TopoI	PfHsp40 rescue	PrPC TRFRET
CCc1ccc(CN(C)C(=O)c2cc(COc3cccc(C(F)(F)F)c3)on2)nc1	-	-	-	-	112.4	-
CC(=NNC(=O)C1COc2ccccc2O1)c1ccccn1 (stereo not given)	.	61	.	.	.	.
CN1C=CC=C/C1=C(/C#N)c1nc(-c2ccc(Cl)cc2)cs1	.	134.0	.	.	.	.
O=[N+]([O-])/C=C/c1c(OCc2ccccc2)ccc2ccccc12	-	.	80.8	-	-	.
C#CCn1cc(C=NNc2nc3ccccc3[nH]2)c2ccccc21	.	44	.	.	.	.
CCCCCCC(=O)N/N=C\c1ccco1	.	-	.	.	.	.
Cc1cc2nnc(Sc3ncnc4sc5c(c34)CCCC5)n2c2ccccc12	.	-	.	.	.	.
COC(=O)c1sc(-c2ccccc2)cc1NC(=O)/C=C/c1ccccc1	.	-	.	.	.	.
COC(=O)COc1ccc(-c2ccccc2)cc1C=O	-	-	-	-	64.3	-
Cn1ccnc1SCC1CCN(C(=O)c2cc(=O)c3ccccc3o2)CC1	.	-	.	.	.	.
c1cncc(Nc2nc(-c3ccc4nsnc4c3)cs2)c1	.	-	.	.	.	.
O=C(O)c1ccc(N/N=C/C=C/c2ccccc2)cc1	-	-	-	-	458	-
Cc1cc(C)c(S(=O)(=O)NCCc2ccc3c(c2)CCCN3C)cc1C	.	40.0	.	.	.	.
